Measured values taken from paper PMC7862700, “An all-to-all approach to the identification of sequence-specific readers for epigenetic DNA modifications on cytosine”.

How the values were obtained:
Assay in all cases: DAPPL (digital affinity profiling via proximity ligation, sequencing); 10 mM Tris-HCl pH 7.5, 50 mM NaCl, 1 mM DTT, 4% glycerol, room temperature, 30 min; GST-TFs on glutathione beads, 16-mer random dsDNA library, 0.1% formaldehyde crosslink after washing; high values mean tight binding
Conditions in all cases: protein: recombinant; tags: N-terminal GST; dsDNA, one strand shown
FLI1 = target: T1, FLI1 (Homo sapiens, UniProt Q01543 1-452)
T1 sequence: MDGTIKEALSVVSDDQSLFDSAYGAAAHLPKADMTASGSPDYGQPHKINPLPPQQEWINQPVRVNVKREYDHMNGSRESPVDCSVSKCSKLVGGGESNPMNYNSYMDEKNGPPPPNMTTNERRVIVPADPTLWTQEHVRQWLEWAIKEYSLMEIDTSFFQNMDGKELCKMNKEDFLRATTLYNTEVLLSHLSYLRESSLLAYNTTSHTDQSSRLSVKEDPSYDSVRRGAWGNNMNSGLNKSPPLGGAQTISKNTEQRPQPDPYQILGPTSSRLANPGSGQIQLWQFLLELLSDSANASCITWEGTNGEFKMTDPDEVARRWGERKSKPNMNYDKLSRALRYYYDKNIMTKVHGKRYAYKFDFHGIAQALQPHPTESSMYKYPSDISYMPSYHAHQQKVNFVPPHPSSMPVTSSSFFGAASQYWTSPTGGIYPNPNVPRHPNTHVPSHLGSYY
How it was run: (§1)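 The binding signal reported is, for every hexamer, its read frequency for a factor over its read frequency for the tag-only sample. Reads came from pools of yeast-expressed, GST-fused human transcription factors on glutathione beads, barcoded with DNA and mixed with that sample, which were incubated with 200 nmole of a random double-stranded 16-mer DNA library in Tris/NaCl/DTT/glycerol buffer at room temperature for 30 min. After washing, the pools were crosslinked with 0.1% formaldehyde, proximity-ligated with BsaI/T4 ligase for 1 h at 37 °C, PCR-amplified and sequenced on an Illumina NextSeq500.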

ELK1 = target: T2, ELK1 (Homo sapiens, UniProt P19419 1-428)
T2 sequence: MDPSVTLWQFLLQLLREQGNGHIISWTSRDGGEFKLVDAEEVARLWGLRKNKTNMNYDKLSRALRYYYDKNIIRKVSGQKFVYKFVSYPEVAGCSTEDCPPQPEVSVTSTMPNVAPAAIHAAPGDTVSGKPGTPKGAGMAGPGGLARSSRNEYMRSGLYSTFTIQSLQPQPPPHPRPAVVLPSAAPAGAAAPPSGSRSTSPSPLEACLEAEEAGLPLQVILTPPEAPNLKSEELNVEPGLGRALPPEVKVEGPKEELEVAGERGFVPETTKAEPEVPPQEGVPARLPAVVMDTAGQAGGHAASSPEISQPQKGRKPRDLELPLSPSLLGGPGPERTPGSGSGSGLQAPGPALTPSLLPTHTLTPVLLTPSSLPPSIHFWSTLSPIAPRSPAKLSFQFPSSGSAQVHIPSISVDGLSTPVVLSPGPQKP
How it was run: as §1

GABPA = target: T3, GABPA (Homo sapiens, UniProt Q06546 1-454)
T3 sequence: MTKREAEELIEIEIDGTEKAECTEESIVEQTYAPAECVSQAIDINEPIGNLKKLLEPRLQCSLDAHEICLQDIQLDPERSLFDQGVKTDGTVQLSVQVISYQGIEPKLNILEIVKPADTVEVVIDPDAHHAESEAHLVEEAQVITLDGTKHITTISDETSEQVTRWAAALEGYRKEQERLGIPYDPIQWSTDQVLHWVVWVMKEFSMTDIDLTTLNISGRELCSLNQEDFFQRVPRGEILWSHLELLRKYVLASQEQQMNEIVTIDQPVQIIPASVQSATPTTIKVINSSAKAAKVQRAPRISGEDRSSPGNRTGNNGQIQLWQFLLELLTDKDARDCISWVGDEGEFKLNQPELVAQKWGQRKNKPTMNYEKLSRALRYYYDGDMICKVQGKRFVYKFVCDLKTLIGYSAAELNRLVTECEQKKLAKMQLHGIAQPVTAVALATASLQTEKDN
How it was run: as §1

ERG = target: T4, ERG (Homo sapiens, UniProt P11308 1-479)
T4 sequence: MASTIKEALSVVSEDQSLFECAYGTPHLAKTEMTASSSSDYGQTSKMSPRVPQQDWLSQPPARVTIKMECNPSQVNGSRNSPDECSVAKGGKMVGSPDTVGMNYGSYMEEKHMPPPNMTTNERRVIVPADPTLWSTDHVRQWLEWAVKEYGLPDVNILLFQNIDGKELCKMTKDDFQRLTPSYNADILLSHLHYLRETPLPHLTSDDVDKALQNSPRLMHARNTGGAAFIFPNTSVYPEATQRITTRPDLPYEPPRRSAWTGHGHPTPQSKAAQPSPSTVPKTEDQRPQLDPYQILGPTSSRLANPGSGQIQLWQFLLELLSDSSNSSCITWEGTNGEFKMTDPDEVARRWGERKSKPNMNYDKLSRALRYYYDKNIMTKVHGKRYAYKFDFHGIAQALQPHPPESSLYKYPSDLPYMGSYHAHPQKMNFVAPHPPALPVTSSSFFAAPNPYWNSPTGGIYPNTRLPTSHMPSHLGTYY
How it was run: as §1

ELF1 = ELF1 (Homo sapiens, UniProt P32519 1-619)
How it was run: as §1

EHF = target: T5, EHF (Homo sapiens, UniProt Q9NZC4 1-300)
T5 sequence: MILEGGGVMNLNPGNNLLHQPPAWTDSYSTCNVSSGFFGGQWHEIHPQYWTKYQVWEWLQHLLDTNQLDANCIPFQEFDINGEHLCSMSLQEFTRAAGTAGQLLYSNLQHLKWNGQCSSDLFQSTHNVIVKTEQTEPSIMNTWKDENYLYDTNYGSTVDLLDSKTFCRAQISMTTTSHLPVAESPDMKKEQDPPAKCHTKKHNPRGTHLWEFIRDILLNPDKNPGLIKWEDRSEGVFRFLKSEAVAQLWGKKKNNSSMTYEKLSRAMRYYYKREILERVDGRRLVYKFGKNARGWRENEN
How it was run: as §1

SPI1 = SPI1 (Homo sapiens, UniProt P17947 1-270)
How it was run: as §1

SPIB = SPIB (Homo sapiens, UniProt Q01892 1-262)
How it was run: as §1

ELK3 = target: T6, ELK3 (Homo sapiens, UniProt P41970 1-407)
T6 sequence: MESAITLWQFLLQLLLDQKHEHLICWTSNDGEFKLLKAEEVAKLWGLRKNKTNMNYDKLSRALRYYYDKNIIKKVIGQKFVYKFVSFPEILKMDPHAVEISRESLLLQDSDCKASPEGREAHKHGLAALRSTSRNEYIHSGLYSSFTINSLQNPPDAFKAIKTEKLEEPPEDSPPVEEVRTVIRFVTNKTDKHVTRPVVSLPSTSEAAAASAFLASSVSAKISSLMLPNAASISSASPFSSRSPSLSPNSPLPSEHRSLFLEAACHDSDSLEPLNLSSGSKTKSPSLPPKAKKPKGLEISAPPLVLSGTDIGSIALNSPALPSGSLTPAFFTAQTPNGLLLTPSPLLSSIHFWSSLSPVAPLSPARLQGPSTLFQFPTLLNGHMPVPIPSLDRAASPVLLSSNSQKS
How it was run: as §1

Chain of ELF1 (P32519 whole entry): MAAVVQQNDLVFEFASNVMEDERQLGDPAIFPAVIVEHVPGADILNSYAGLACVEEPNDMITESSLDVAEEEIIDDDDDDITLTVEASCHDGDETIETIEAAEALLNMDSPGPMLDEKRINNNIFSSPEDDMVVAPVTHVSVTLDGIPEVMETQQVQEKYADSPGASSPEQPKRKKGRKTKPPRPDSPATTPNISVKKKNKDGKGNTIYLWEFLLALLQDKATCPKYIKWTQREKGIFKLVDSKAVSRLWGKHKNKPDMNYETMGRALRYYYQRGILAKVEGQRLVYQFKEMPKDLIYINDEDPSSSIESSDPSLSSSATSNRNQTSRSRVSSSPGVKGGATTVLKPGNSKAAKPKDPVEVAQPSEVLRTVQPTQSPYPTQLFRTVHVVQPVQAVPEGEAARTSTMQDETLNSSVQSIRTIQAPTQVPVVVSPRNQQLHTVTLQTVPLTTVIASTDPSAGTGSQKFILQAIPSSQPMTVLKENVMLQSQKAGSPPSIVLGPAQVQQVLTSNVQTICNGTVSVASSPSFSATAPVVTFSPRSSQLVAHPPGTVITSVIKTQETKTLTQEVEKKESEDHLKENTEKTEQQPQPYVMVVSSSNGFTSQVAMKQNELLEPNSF
Chain of SPIB (Q01892 whole entry): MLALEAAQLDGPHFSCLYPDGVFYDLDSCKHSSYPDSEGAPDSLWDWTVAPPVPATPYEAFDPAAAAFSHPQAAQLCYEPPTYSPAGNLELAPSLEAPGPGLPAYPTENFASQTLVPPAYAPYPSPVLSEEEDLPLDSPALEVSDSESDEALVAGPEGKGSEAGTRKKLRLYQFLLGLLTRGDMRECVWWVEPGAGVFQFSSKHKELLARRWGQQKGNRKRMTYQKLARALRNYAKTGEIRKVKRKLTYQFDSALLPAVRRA

| Sequence | binding signal (FLI1) | binding signal (ELK1) | binding signal (GABPA) | binding signal (ERG) | binding signal (ELF1) | binding signal (EHF) | binding signal (SPI1) | binding signal (SPIB) | binding signal (ELK3) |
| --- | --- | --- | --- | --- | --- | --- | --- | --- | --- |
| GCTACT | 1.37 fold enrichment (6-mer frequency, TF over GST control) | 1.25 fold enrichment (6-mer frequency, TF over GST control) | 1.32 fold enrichment (6-mer frequency, TF over GST control) | 1.38 fold enrichment (6-mer frequency, TF over GST control) | 1.35 fold enrichment (6-mer frequency, TF over GST control) | 1.33 fold enrichment (6-mer frequency, TF over GST control) | 1.27 fold enrichment (6-mer frequency, TF over GST control) | 1.23 fold enrichment (6-mer frequency, TF over GST control) | 1.29 fold enrichment (6-mer frequency, TF over GST control) |
| TATCAC | 1.33 fold enrichment (6-mer frequency, TF over GST control) | 1.25 fold enrichment (6-mer frequency, TF over GST control) | 1.04 fold enrichment (6-mer frequency, TF over GST control) | 1.17 fold enrichment (6-mer frequency, TF over GST control) | 1.3 fold enrichment (6-mer frequency, TF over GST control) | 1.19 fold enrichment (6-mer frequency, TF over GST control) | 1.28 fold enrichment (6-mer frequency, TF over GST control) | 1.22 fold enrichment (6-mer frequency, TF over GST control) | 1.23 fold enrichment (6-mer frequency, TF over GST control) |
| CCCTAT | 1.33 fold enrichment (6-mer frequency, TF over GST control) | 1.33 fold enrichment (6-mer frequency, TF over GST control) | 1.32 fold enrichment (6-mer frequency, TF over GST control) | 1.32 fold enrichment (6-mer frequency, TF over GST control) | 1.32 fold enrichment (6-mer frequency, TF over GST control) | 1.25 fold enrichment (6-mer frequency, TF over GST control) | 1.45 fold enrichment (6-mer frequency, TF over GST control) | 1.35 fold enrichment (6-mer frequency, TF over GST control) | 1.46 fold enrichment (6-mer frequency, TF over GST control) |
| TATTGT | 1.27 fold enrichment (6-mer frequency, TF over GST control) | 1.32 fold enrichment (6-mer frequency, TF over GST control) | 1.29 fold enrichment (6-mer frequency, TF over GST control) | 1.3 fold enrichment (6-mer frequency, TF over GST control) | 1.28 fold enrichment (6-mer frequency, TF over GST control) | 1.23 fold enrichment (6-mer frequency, TF over GST control) | 1.19 fold enrichment (6-mer frequency, TF over GST control) | 1.28 fold enrichment (6-mer frequency, TF over GST control) | 1.53 fold enrichment (6-mer frequency, TF over GST control) |
| GTTCTG | 1.14 fold enrichment (6-mer frequency, TF over GST control) | 1.21 fold enrichment (6-mer frequency, TF over GST control) | 1.16 fold enrichment (6-mer frequency, TF over GST control) | 1.16 fold enrichment (6-mer frequency, TF over GST control) | 1.08 fold enrichment (6-mer frequency, TF over GST control) | 1.16 fold enrichment (6-mer frequency, TF over GST control) | 1.17 fold enrichment (6-mer frequency, TF over GST control) | 1.16 fold enrichment (6-mer frequency, TF over GST control) | 1.18 fold enrichment (6-mer frequency, TF over GST control) |
| CTGGAT | 1.31 fold enrichment (6-mer frequency, TF over GST control) | 1.19 fold enrichment (6-mer frequency, TF over GST control) | 1.38 fold enrichment (6-mer frequency, TF over GST control) | 1.38 fold enrichment (6-mer frequency, TF over GST control) | 1.36 fold enrichment (6-mer frequency, TF over GST control) | 1.32 fold enrichment (6-mer frequency, TF over GST control) | 1.25 fold enrichment (6-mer frequency, TF over GST control) | 1.36 fold enrichment (6-mer frequency, TF over GST control) | 1.31 fold enrichment (6-mer frequency, TF over GST control) |
| GATCCT | 1.28 fold enrichment (6-mer frequency, TF over GST control) | 1.2 fold enrichment (6-mer frequency, TF over GST control) | 1.3 fold enrichment (6-mer frequency, TF over GST control) | 1.38 fold enrichment (6-mer frequency, TF over GST control) | 1.26 fold enrichment (6-mer frequency, TF over GST control) | 1.28 fold enrichment (6-mer frequency, TF over GST control) | 1.24 fold enrichment (6-mer frequency, TF over GST control) | 1.33 fold enrichment (6-mer frequency, TF over GST control) | 1.31 fold enrichment (6-mer frequency, TF over GST control) |
| GAACAA | 1.17 fold enrichment (6-mer frequency, TF over GST control) | 1.13 fold enrichment (6-mer frequency, TF over GST control) | 1.16 fold enrichment (6-mer frequency, TF over GST control) | 1.14 fold enrichment (6-mer frequency, TF over GST control) | 1.22 fold enrichment (6-mer frequency, TF over GST control) | 1.22 fold enrichment (6-mer frequency, TF over GST control) | 1.15 fold enrichment (6-mer frequency, TF over GST control) | 1.24 fold enrichment (6-mer frequency, TF over GST control) | 1.2 fold enrichment (6-mer frequency, TF over GST control) |
